Hsp70 act: Hsp70 transcriptional activators, primary screen, cell-based, HeLa, Hsp70 promoter luciferase, luminescence, 10 µM | HeLa Hsp70 promoter luciferase reporter; scaled: vehicle 0, proteasome-inhibitor control 100% | activation, % at 10 µM | 0.04% of 200,000 active;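 active = activation above the mean across all tested compounds plus 3 SD, cutoff set per campaign, cut at about 5.5% in these data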;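 note: 100% = MG132 at 30 µM as the positive control and 0% = DMSO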
HSF1 inhib: HSF1 inhibitors in luciferase reporter cells, primary screen, cell-based, NIH3T3, luminescence; NIH3T3-HGL HSE-luciferase, MG132-induced, luminescence 8 h; active compounds read low; activity change, negative = inhibition, % at 7.5 µM (by protocol); 0.77% of 300,000 active;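 active = more than half of replicate wells show activity change below -50%, luminescence cut by over half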;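 note: luciferase reports HSF-1 transcriptional activity via heat shock element; 0% = median of DMSO wells and -100% = zero luminescence signal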
S1P3 antag: S1P3 receptor antagonists, primary screen, cell-based; AID 485, 2006; CHO S1P3 NFAT-BLA reporter, FRET fluorescence, antagonist mode; Sphingosine 1-phosphate receptor 3 (Homo sapiens), Q99500; inhibition, % at 4.98 µM; 0.27% of 170,000 active;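 active = inhibition above the plate cutoff, the mean inhibition of test wells on that plate plus 3 SD, cut at about 28% in these data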;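 note: cells challenged with S1P at its EC80 of 0.8 µM; blue over green emission ratio from cleaved BLA substrate after 4 h stimulation; 0% = S1P-stimulated wells and 100% = unstimulated DMSO-only wells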
S1P4 ag: S1P4 receptor agonists, primary screen, cell-based. Sphingosine 1-phosphate receptor 4 (Homo sapiens), O95977. S1P4-expressing cell line, agonist reporter assay. activation, % at 4.98 µM. 0.35% of 220,000 active. AID 1509, 2009; in the data active = activation above about 11%;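 note: 0% = DMSO vehicle and 100% = reference agonist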
Target sequence (O95977 whole entry, looked up): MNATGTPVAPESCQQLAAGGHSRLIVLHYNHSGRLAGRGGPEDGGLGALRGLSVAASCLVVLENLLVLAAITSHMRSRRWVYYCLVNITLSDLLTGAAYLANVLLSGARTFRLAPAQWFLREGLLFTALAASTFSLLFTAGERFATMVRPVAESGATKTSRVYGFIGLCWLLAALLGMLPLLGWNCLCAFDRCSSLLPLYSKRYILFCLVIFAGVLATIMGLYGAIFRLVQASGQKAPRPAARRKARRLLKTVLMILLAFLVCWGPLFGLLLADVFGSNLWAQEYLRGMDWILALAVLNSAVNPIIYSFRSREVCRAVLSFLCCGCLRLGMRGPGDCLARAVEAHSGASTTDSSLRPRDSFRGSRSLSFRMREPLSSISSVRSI
HSF-1 act: HSF-1 activators, primary screen, NIH3T3-HGL cells, MG132 stress, luminescence, single point; NIH3T3-HGL HSF-1 luciferase reporter, 8 h; 100% = twice DMSO control signal; activation, % at 9 µM; 1.7% of 300,000 active;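 active = mean replicate activation of at least 50% with a set share of replicates each reaching 50%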;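 note: 0% = median of the neutral control wells and 100% = twice that signal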
S1P4 antagonist: S1P4 receptor antagonists, primary screen, cell-based | S1P4-expressing cells, antagonist mode, reporter read-out | Sphingosine 1-phosphate receptor 4 (Homo sapiens), O95977 | 0.26% of 220,000 active | inhibition, % at 4.98 µM; in the data active = inhibition above about 29%;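 note: 0% = wells stimulated with agonist and 100% = vehicle wells without agonist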
Numbers without * were called inactive; / = not tested or not shown. The list is not random: actives were taken first. Their share in the collection is about 2.9%.

SMILES | Hsp70 act | HSF1 inhib | S1P3 antag | S1P4 ag | HSF-1 act | S1P4 antagonist
COc1ccc(Cn2c(-c3ccc(OC)cc3)nc3ccccc32)cc1 | 0.1 | / | / | 0.6 | / | -4.9
COc1ccc(CNC(=O)c2ccc(N3CCOCC3)c([N+](=O)[O-])c2)cc1 | 1.5 | -1.0 | -8.7 | 1.6 | 11.4 | 7.8
CCOc1ccc2ncc(S(=O)(=O)c3ccc(C)cc3)c(N3CCC4(CC3)OCCO4)c2c1 | -0.5 | 41.3 | -2.8 | -0.1 | 103.5* | 2.3
COC(=O)Cc1c(C(=O)OC)nnn1-c1cccc(C(F)(F)F)c1 | 0.0 | -10.1 | -7.0 | 1.3 | -10.4 | -7.4
CCOC(=O)c1cnn(-c2ccc(C(F)(F)F)cn2)c1N | 0.0 | 31.9 | / | -2.8 | 60.6* | -18.4
Cc1cc(C)nc(SCc2nc3ccccc3n2C)n1 | -0.4 | 9.6 | -25.5 | 0.6 | 11.9 | -29.7
COc1cccc(C(C(=O)NC(C)(C)C)N(CC(C)C)C(=O)CCC(=O)Nc2cc(C)on2)c1OC (stereo unspecified) | 0.7 | 2.1 | -11.4 | 0.9 | 4.1 | -26.2
CN(C)/C=C/C(=O)C(F)(F)F | 0.2 | 1.2 | -8.6 | 2.4 | 2.5 | 1.9
CCCCN(C)CCCNC(=O)CS(=O)Cc1nc(-c2ccc(OC)c(OC)c2)oc1C (stereo unspecified) | 0.2 | -9.8 | -14.5 | 2.2 | 35.9 | -17.7
CCn1c(SCc2nc3ccccc3s2)nc2cc(S(=O)(=O)N3CCOCC3)ccc21 | / | 41.2 | 10.8 | / | 69.3* | /
COc1ccc(-n2nnc3c(SC(C(C)=O)C(=O)N(C)C)ncnc32)cc1 (stereo unspecified) | / | 2.5 | / | / | -2.3 | /
Cn1cccc1C(=O)C(=O)Nc1ccc(F)c(F)c1 | -0.2 | 22.9 | 5.5 | -1.2 | 62.7* | -12.2
CCNc1ccc(S(=O)(=O)N(C)C)cc1NCC(=O)Nc1ccccc1F | -0.4 | -8.0 | -7.2 | 0.3 | 0.8 | -7.0
O=C(Nc1ccc(S(=O)(=O)N2CCCCC2)cc1)C1CC(=O)N(c2ccc(Cl)cc2)C1 (stereo unspecified) | / | 2.5 | / | / | 2.2 | /
Cc1ccc(OCC(=O)Nc2ccccc2C(N)=O)cc1 | / | 12.7 | / | / | 56.6* | /
O=C(O)C(=O)Nc1ccc(NC(=O)C(c2ccccc2)c2ccccc2)cc1 | / | -55.0* | / | / | -65.7 | /
O=C(Nc1ccc2oc(-c3ccccc3)nc2c1)c1cccs1 | 0.1 | 43.7 | / | 1.5 | 92.8* | -7.5
O=C(NCCc1ccccc1)c1ccc2nc(-c3ccco3)c(-c3ccco3)nc2c1 | -0.3 | 6.8 | / | 1.6 | 1.1 | -2.7
CNc1oc(-c2ccccc2F)nc1S(=O)(=O)c1ccc(C)cc1 | / | -3.6 | / | / | -17.0 | /
O=C(NCc1ccco1)C(=O)NCC(c1ccco1)N1CCOCC1 (stereo unspecified) | -0.2 | -68.9* | -15.5 | -1.0 | -76.9 | -7.9
CCOC(=O)c1ccccc1NC(=O)c1ccc2c(SCC(=O)O)c3c(nc2c1)CCCC3 | / | -76.8* | / | / | -80.4 | /
CC1CN(C(=O)c2cc3cc(Br)ccc3[nH]2)CC(C)O1 (stereo unspecified) | / | 3.9 | / | / | 14.5 | /
O=c1[nH]cnc2scc(-c3ccc(-c4ccccc4)cc3)c12 | 0.7 | 14.1 | / | -0.9 | 58.0* | -12.3
CCOc1cc(/C=N/NC(=O)Cn2nc([N+](=O)[O-])cc2C)cc(Br)c1OCc1ccccc1C | 0.0 | 27.7 | / | 0.3 | 70.7* | -0.6
OCCCNc1cc(-c2ccnc(Nc3cccc(Cl)c3)n2)ccn1 | / | -58.3* | / | / | -65.9 | /
SMILES | Hsp70 act | HSF1 inhib | S1P3 antag | S1P4 ag | HSF-1 act | S1P4 antagonist
COC(=O)CCSCC(=O)Nc1ccc(C)c(S(=O)(=O)N2CCCCC2)c1 | / | 2.2 | -18.4 | 3.6 | 11.7 | -1.0
CN(C(=O)COc1ccc(-c2nnco2)cc1)C1CCS(=O)(=O)C1 (stereo unspecified) | / | 8.3 | / | / | 5.8 | /
COc1cc2c(cc1OC)C(C)N(C(=S)NC(=O)c1ccccc1)CC2 (stereo unspecified) | 0.0 | -8.7 | -4.0 | 0.5 | 5.2 | -3.6
N#C/C(=C\c1ccc(OCc2ccc(C(=O)O)cc2)cc1)C(=O)N1CCOCC1 | -0.8 | -50.6* | -9.8 | 1.9 | -51.0 | -15.7
COc1ccc2nccc(C(N)=O)c2c1 | / | -13.5 | -5.0 | 1.0 | -11.4 | 7.5
Cc1ccc(-c2csc(NC(=O)c3ccc(S(=O)(=O)N4CCc5ccccc54)cc3)n2)cc1 | -0.3 | -56.2* | 6.8 | 0.2 | -66.4 | -5.9
O=C(Nc1cccc2ccccc12)c1ccccc1 | / | 14.8 | -5.9 | -0.2 | 37.3 | 7.0
O=C(NC12CC3CC(CC(C3)C1)C2)N1CCC(O)CC1 | 0.0 | -1.2 | -7.3 | -2.1 | -4.5 | -15.7
CCN(CC(=O)Nc1c(C(=O)OC)[nH]c2ccccc12)c1ccc2c(c1)OCO2 | 0.0 | -11.4 | 7.4 | 0.8 | -3.1 | 4.4
COc1cc(/C=C(\C#N)C(=O)N2CCOCC2)ccc1OCc1ccccc1 | 0.1 | 15.2 | 0.2 | 1.1 | 16.3 | -15.4
Cc1cc(C2(c3cc(C)c(NC(=O)CN4CCOCC4)c(C)c3)CCCCC2)cc(C)c1NC(=O)CN1CCOCC1 | 0.2 | -56.6* | / | -4.3 | -65.6 | -2.8
O=[N+]([O-])c1ccc(Sc2nc3ccccc3o2)c([N+](=O)[O-])c1 | -0.1 | 193.9 | / | -1.5 | 230.3* | 10.5
COc1ccccc1C(=O)Nc1ccc(N2CCCCC2)cc1 | -0.2 | 21.8 | / | -2.6 | 49.7 | 10.0
Nc1nonc1-n1nnc(C(=O)N/N=C/c2cccnc2)c1CSC1=NCCS1 | / | 50.5 | 0.7 | 0.0 | 96.4* | -2.1
Cc1cc(Nc2cccc(Cl)c2)c2ccccc2n1 | / | -0.6 | / | / | 15.7 | /
CCOC(=O)C1=C(C)OC(N)=C(C#N)C1c1ccc(C)s1 (stereo unspecified) | -0.1 | 7.4 | -9.7 | 2.1 | 3.8 | -9.0
O=C(CN1C(=O)NC2(CCc3ccccc32)C1=O)c1ccc(Br)cc1 (stereo unspecified) | / | 5.0 | / | / | 5.3 | /
CC1(C)CC(=O)C=C(NC2=CC3OC(c4ccccc4)OCC3OC2=O)C1 (stereo unspecified) | 0.2 | 77.0 | 15.5 | 0.1 | 116.5* | 17.5
Cc1onc(-c2ccccc2)c1C(=O)Nc1sc2c(c1C#N)CCC2 | 0.1 | -2.1 | 9.0 | 0.7 | -11.2 | -28.6
Cc1ccc(C)c(S(=O)(=O)N2CCN(C(=O)Cn3c(=O)cnc4ccccc43)CC2)c1 | / | -10.7 | / | / | -21.7 | /
Cc1ccc2nc(NCc3ccccc3)[nH]c2c1 | 0.0 | 146.4 | / | 3.1 | 233.3* | -3.8
CC(C)(C)N1CC(C(=O)Nc2cccc(Cl)c2Cl)CC1=O (stereo unspecified) | / | -3.9 | / | / | 1.7 | /
O=C(Nc1nccs1)c1cc2c(s1)-c1ccccc1OC2 | -0.2 | 23.4 | / | 0.5 | 38.1 | -8.3
S=c1[nH]c(-c2ccccc2)cn1/N=C/c1ccccc1Br | -0.2 | 20.5 | -15.9 | -1.5 | 64.4* | -17.6
Cc1c(-c2ccccc2)[n+](=O)c2c(n1[O-])CCC2 | 0.1 | -86.9* | / | -0.3 | -88.9 | -2.8

High-throughput results: PubChem, several laboratories
